Assay results published in PubChem BioAssay AID2314 (National Center for Advancing Translational Sciences (NCATS), 2010).
Screen size: about 300,000 compounds; about 37,000 (12%) were called active. What follows is part of a selection rich in actives, with near analogues and random picks from the rest. A number with no mark means an inactive call. No stated cut-off is given here; in the data, active means max response mostly above about 13% (no sharp cut-off); inactive means mostly below about 14%.

assay: Cycloheximide Counterscreen for Small Molecule Inhibitors of Shiga Toxin; conditions: cell reporter, cycloheximide protein synthesis inhibition counterscreen; active compounds read high; further: read at 38.3 µM for the half of the compounds with a filed dose; 0% is about no effect

Compound	max response
COc1cccc(NC(=O)C(C)Oc2ccccc2)c1 (configuration not stated)	4.2%
C=C(C)C(=O)Nc1cccc(C(C)=O)c1	-4.07%
CCOC(=O)C1=C(CCc2ccccc2)NC(=O)NC1c1ccc2ccccc2c1 (configuration not stated)	-1.16%
Cc1nc2nc[nH]n2c(=O)c1C/C=C/c1ccccc1	10.1%
COc1ccc(CCNC(=O)CN2C(=O)CCSc3ccccc32)c(OC)c1	-1.78%
CCOc1ccc(-n2c(SCC(=O)Nc3cc(C(=O)O)ccc3Cl)nc3ccccc3c2=O)cc1	-4.94%
CCOC(=O)c1ccc(N/C(=N/S(=O)(=O)c2ccccc2)c2ccccc2)cc1	10.2%
CC1CCN(C(=O)c2ccc(CSc3ccc(Cl)cc3)cc2)CC1	-3.83%
O=C(O)c1ccc(Cn2c(=S)[nH]c3cc(Cl)ccc3c2=O)cc1	-2.92%
Cc1cc(NC(=O)CCC(=O)N(CC(=O)NC2CCCC2)c2ccc(F)cc2)no1	-7.13%
COc1ccc(/C=C/C(=O)Nc2ccc(C34CC5CC(CC(O)(C5)C3)C4)cc2)cc1OC	36.8% (active)
CC1CN/C(=C\C(=O)c2ccc(Br)cc2)C(=O)N1 (configuration not stated)	106% (active)
COc1ccc(N(Cc2cc3ccc(C)cc3[nH]c2=O)S(=O)(=O)c2ccccc2)cc1	0.769%
Cn1nc(-c2ccc(Cl)cc2)c2cc(C(=O)NCc3ccco3)sc21	-3.6%
COc1cccc(-c2nn(-c3ccccc3)cc2/C=C(\C#N)C(=O)NCCCn2ccnc2)c1	10.5%
Cc1cccc2[nH]c(CN(C)C(=O)C3CCC(=O)N(CCc4ccccc4)C3)nc12 (configuration not stated)	-2.09%
Cc1cc(C(=O)Nc2c(C)nn(Cc3ccccc3)c2C)on1	-4.11%
Cc1cccc(NC(=O)C2CCCN(C(=O)NCc3ccccc3)C2)c1C (configuration not stated)	1.32%
COc1ccc(/C=C(/NC(=O)c2ccc(C)cc2)c2nc3ccccc3[nH]2)cc1OC	-2.64%
Cc1ccc2[nH]c(=O)c(CC(=O)O)c(-c3ccccc3)c2c1	-1.3%
COc1ccc(-c2cc(=O)c3c(O)cc(O[C@@H]4O[C@H](CO[C@@H]5O[C@@H](C)[C@H](O)[C@@H](O)[C@H]5O)[C@@H](O)[C@H](O)[C@H]4O)cc3o2)cc1O	-0.55%
CCOC(=O)c1c(C)nc2c(c1C)c(=O)oc1ccccc12	14.3% (active)
Cc1ccc(-c2nnc(SCC(=O)N/N=C/c3cccs3)n2-c2ccc(C)cc2)cc1	-2.1%
CCOC(=O)c1c(NC(C)=O)sc2c(O)c(Br)ccc12	-7.21%

Compound	max response
O=C(COC(=O)c1cccs1)NCc1cccs1	16.3% (active)
CCOc1cccc(-c2nnc(SCC(=O)NC3CC3)n2C)c1	5.85%
Cc1ccc(S(=O)(=O)CCC(=O)OCc2ccccc2)cc1	0.648%
O=C(NCCN1CCOCC1)c1c(F)c(F)c(F)c(F)c1F	-3.15%
Cc1c(S(=O)(=O)NC(C)c2ccccc2)c(=O)n(C)c(=O)n1C (configuration not stated)	1.11%
CN(C)C(=O)Oc1ccc2c(c1)O/C(=C\c1ccccc1)C2=O	44.1% (active)
Cc1ccc(NC(=O)c2cc(-c3ccccc3O)n[nH]2)cc1C	12%
CC(C)CNC(=S)NNC(=O)c1nn(C)cc1Cl	-2.88%
COc1cc(OC)cc(C(=O)Nc2ccc(S(=O)(=O)Nc3cc(C)on3)cc2)c1	-4.87%
CCOC(=O)N1CCN(C(=S)Nc2ccc(C)cc2C)CC1	-5.54%
Cc1ccc(C)c(C(C)NC(=O)C2CCCO2)c1 (configuration not stated)	-2.44%
CC(C)(C)c1ccc(/C=C/C(=O)NCCCn2ccnc2)cc1	-3.02%
COc1ccc2c(c1OC)C(=O)OC2c1c(O)nc(SC)n(-c2ccccc2)c1=O (configuration not stated)	-1.46%
Cc1ccc(S/C(=N\S(=O)(=O)c2ccc(Cl)cc2)c2ccccc2)cc1	-3.74%
COc1cccc(CCNC(=O)c2cccc(NC(=O)C3=C(C)OCCS3)c2)c1	12%
COc1cc(NC(=O)c2cccs2)ccc1NC(=O)c1ccccc1Cl	28.9% (active)
O=C(CN1CCC(NC(=O)C2CC2)CC1)Nc1ccccc1[N+](=O)[O-]	7%
O=C(Cc1ccc2c(c1)CCCC2)Nc1ccccc1Cl	15.4% (active)
CC(=O)Nc1ccc(S(=O)(=O)Nc2cccc(NC(=O)C(C)(C)C)c2)cc1	4.2%
OCCn1c(-c2ccccc2)csc1=Nc1ccccc1	38.9%
CCc1c(C)c2ccc(OC3CCCCC3=O)cc2oc1=O (configuration not stated)	16.5% (active)
Nc1c(Cl)cc(-c2csc(N3CCCC3c3nc4cc(Cl)c(Cl)cc4n3CCOCCO)n2)cc1Cl (configuration not stated)	2.13%
Cc1ccc(C(=O)N2CCCC2)c(F)c1F	-2.63%
